From PubChem BioAssay
Activity calls are given as the source filed them.

Assays:
[1] = test system: Plasmodium falciparum Sir2 (PF13_0152, Sir2A); assay: pfSir2 binders on small-molecule microarrays, primary screen, biochemical, small-molecule microarray, 635 nm fluorescence (AID 1098); conditions: small-molecule microarray binding, fluorescence 635 nm; higher = more signal;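 note: score merges spot fluorescence intensity with its signal-to-noise ratio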
[2] = small-molecule microarray binders of probe aDKK1, primary screen, biochemical, biotinylated probe, 635/667 nm fluorescence (AID 1099); conditions: higher = more signal;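 note: score merges 667nm spot fluorescence with signal to noise across triplicate slides; reference of the scale not given here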
[3] = small-molecule microarray binders of probe aCHRDL2, primary screen, biochemical, biotinylated probe, 635/667 nm fluorescence (AID 1100); conditions: higher = more signal
[4] = splicing luciferase reporter signal modulators, primary screen, spliceosome inhibition project, cell-based, HEK293, splice +/- reporter (AID 1101); conditions: luminescence, 24 h, higher = more signal, called active from +8 up or from −8 down;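 note: HEK293 cells carrying a splicing-competent luciferase reporter gene; test concentration not given here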
[5] = molecular target: Fibroblast growth factor 10 (Homo sapiens) (UniProt O15520); assay: FGF10 binders on small-molecule microarrays, primary screen, biochemical, small-molecule microarray, 635 nm fluorescence (AID 1102); conditions: FGF10 binding, fluorescence 635 nm, higher = more signal
[6] = test system: glycogen synthase kinase-3 (GSK3A per assay name; protocol says GSK3B); assay: GSK3 binders on small-molecule microarrays, primary screen, biochemical, small-molecule microarray, 635 nm fluorescence, GSK3A (AID 1103); conditions: small-molecule microarray binding, fluorescence 635 nm; higher = more signal; note: the record names both GSK3A and GSK3B
[7] = molecular target: Epidermal growth factor receptor (Homo sapiens) (UniProt P00533); assay: EGFR binders on small-molecule microarrays, primary screen, biochemical, small-molecule microarray, 635 nm fluorescence (AID 1104); conditions: EGFR binding, higher = more signal;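 note: score merges 667 nm emission intensity with spot signal to noise over triplicate slides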
[8] = molecular target: Follistatin-related protein 3 (Homo sapiens) (UniProt O95633); assay: FSTL3 binders on small-molecule microarrays, primary screen, biochemical, small-molecule microarray, 635 nm fluorescence (AID 1105); conditions: FSTL3 binding, higher = more signal;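 note: score merges emission near 667 nm and signal to noise per printed spot across three slides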
[9] = molecular target: Dickkopf-related protein 1 (Homo sapiens) (UniProt O94907); assay: DKK1 binders on small-molecule microarrays, primary screen, biochemical, small-molecule microarray, 635 nm fluorescence scan (AID 1106); conditions: DKK1 binding, higher = more signal;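 note: score merges emission near 667 nm with signal to noise over three replicate slides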
[10] = test system: Inhibin beta A chain (activin A); assay: INHBA (activin A) binders on microarrays, primary screen, biochemical, small-molecule microarray, 635 nm fluorescence scan (AID 1107); conditions: small-molecule microarray binding, higher = more signal;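 note: mouse activin A protein probed at 4.33 µg/mL on printed slides; score merges bound-protein fluorescence near 667 nm with spot signal-to-noise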

Chain of Fibroblast growth factor 10 (Homo sapiens) (O15520 whole entry, looked up): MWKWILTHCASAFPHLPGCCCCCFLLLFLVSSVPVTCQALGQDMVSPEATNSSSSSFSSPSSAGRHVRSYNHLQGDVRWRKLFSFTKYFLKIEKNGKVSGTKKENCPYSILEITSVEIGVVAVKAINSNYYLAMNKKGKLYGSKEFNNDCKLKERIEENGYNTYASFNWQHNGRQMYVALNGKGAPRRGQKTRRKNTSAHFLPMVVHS
Chain of Dickkopf-related protein 1 (Homo sapiens) (O94907 whole entry, looked up): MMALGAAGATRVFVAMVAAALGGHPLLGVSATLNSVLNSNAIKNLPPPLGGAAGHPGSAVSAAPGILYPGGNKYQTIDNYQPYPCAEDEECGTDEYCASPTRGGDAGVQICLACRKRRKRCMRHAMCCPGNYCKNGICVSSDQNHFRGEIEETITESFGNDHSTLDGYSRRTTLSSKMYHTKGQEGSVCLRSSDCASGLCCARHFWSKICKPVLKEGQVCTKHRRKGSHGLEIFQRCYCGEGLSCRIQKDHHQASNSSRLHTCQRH
Chain of Follistatin-related protein 3 (Homo sapiens) (O95633 whole entry, looked up): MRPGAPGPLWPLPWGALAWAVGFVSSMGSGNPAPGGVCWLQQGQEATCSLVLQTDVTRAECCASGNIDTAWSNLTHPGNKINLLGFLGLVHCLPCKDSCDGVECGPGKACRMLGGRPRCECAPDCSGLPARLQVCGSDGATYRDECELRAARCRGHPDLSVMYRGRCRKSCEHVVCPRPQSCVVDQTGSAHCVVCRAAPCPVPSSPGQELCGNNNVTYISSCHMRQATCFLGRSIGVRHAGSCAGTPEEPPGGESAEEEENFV
Chain of Epidermal growth factor receptor (Homo sapiens) (P00533 whole entry, looked up): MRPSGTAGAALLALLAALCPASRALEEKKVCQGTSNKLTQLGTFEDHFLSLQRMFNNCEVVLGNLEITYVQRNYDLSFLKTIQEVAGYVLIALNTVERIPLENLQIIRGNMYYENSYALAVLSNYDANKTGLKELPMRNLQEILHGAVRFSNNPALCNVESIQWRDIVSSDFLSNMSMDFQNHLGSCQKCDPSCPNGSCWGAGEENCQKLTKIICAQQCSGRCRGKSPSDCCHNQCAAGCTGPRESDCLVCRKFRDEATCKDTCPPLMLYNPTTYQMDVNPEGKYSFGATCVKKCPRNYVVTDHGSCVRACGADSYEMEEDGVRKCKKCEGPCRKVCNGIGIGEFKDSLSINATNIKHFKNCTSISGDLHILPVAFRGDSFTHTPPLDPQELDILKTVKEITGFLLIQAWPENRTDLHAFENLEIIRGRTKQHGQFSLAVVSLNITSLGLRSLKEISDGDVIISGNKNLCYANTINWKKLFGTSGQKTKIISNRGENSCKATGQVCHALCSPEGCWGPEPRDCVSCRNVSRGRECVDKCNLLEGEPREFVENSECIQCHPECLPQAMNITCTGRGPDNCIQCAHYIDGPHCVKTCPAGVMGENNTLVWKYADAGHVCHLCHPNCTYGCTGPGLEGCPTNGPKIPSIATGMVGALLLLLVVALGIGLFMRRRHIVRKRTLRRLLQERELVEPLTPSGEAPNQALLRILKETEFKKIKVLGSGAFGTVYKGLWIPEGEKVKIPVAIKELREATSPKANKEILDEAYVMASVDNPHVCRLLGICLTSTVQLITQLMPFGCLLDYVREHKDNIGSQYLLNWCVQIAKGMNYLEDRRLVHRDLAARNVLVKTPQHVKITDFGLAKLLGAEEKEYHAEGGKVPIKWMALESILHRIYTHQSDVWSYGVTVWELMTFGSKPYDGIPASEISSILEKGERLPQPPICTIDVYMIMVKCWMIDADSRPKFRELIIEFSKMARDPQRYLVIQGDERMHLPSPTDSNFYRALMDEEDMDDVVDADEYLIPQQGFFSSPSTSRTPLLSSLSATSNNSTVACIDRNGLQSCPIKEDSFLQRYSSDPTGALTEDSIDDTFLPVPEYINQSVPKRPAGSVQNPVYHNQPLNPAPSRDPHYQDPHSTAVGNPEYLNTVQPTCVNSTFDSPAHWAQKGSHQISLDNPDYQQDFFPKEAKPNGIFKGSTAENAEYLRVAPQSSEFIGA

| SMILES | composite z-score [1] | composite z-score [2] | composite z-score [3] | z-score [4] | composite z-score [5] | composite z-score [6] | composite z-score [7] | composite z-score [8] | composite z-score [9] | composite z-score [10] |
| --- | --- | --- | --- | --- | --- | --- | --- | --- | --- | --- |
| C=C(COC)/C(=C/C[C@H](OC(C)=O)c1ccc(CO)o1)c1cc(C(=O)OC)ccc1OC | 1.12 | 0.667 | -0.201 | -0.0994 (inactive) | 0.483 | -0.0434 | -0.173 | -0.0145 | -0.164 | 1.32 |
| O=C1N(Cc2ccccc2)c2ccccc2[C@@H]2OC(c3ccc(OCCCO)cc3)=N[C@]12CCS(=O)(=O)c1ccccc1 | 0.833 | 0.562 | 0.78 | 1.2 (inactive) | 0.17 | 0.251 | -0.24 | 0.0891 | 0.0435 | 1.07 |
| C=CC[C@@]12N=C(c3ccc(OCCCO)cc3)O[C@@H]1c1ccccc1N(C)C2=O | 1.13 | 0.178 | 0.899 | -0.933 (inactive) | 1.38 | 1.32 | 0.166 | 0.964 | 0.498 | 1.1 |
| O=C(NCCN1CCOCC1)C1N=C(c2ccc(OCCCO)cc2)N(c2ccccc2)O1 (stereo not given) | 0.439 | 0.273 | 0.766 | -0.764 (inactive) | 1.56 | 1.08 | 0.837 | 0.751 | 0.915 | 0.145 |
| CCOC(=O)C[C@H]1[C@H](OC(=O)c2ccc(-c3ccccc3)cc2)[C@@H](NC(=O)Cc2ccc(OC)cc2)c2cc(OCCCO)ccc2N1C(=O)c1ccccc1 | -0.168 | 0.18 | 0.294 | 0.122 (inactive) | 0.219 | -0.454 | -0.165 | -0.0876 | -0.384 | 0.407 |
| Cc1ccc(S[C@]2(C(=O)NCCCN(C)C)CC(=O)N(Cc3ccccc3C(F)(F)F)[C@@H]2c2ccc(CO)cc2)cc1 | -1.14 | 0.631 | 0.95 | 0.375 (inactive) | -0.904 | -0.761 | -0.636 | -1.47 | -0.798 | 0.94 |
| C=CCC(OC(C)=O)[C@@H]1[C@@H](N(Cc2ccc(-c3cccc(C(F)(F)F)c3)o2)C(=O)c2ccc(C)cc2)c2cc(OCCCO)ccc2N1C(=O)Cc1ccc2ccccc2c1 (stereo not given in full) | -0.291 | -0.183 | 0.314 | -0.337 (inactive) | -0.0662 | -1.46 | -0.206 | -0.458 | -0.214 | 1.14 |
| CCCC=C(CCC)[C@@H](NC(=O)c1cccs1)c1ccc(C(F)(F)F)cc1 | 0.119 | 0.607 | 0.406 | -2.16 (inactive) | 0.36 | 1.25 | 0.569 | 0.857 | -0.568 | 0.454 |
| COC(=O)[C@@]1(Cc2ccc(OC)cc2)[C@H]2c3cc(C(=O)N(C)C)n(Cc4ccc(S(C)(=O)=O)cc4)c3C[C@H]2CN1C(=O)c1ccccc1 | 1.29 | 0.511 | 0.573 | -0.109 (inactive) | -0.0911 | 0.904 | -0.0743 | 1.08 | 0.0527 | 1.16 |
| CN1C(=O)C2C=CC(C(O)c3ccc([N+](=O)[O-])cc3)N(N3CCCCC3)C2C1=O (stereo not given) | 1.41 | 0.193 | 0.956 | 0.943 (inactive) | 0.941 | 0.964 | 0.4 | 0.832 | -0.0607 | 1.23 |
| COc1ccc([Si](C)(C)[C@H]2[C@H](CCO)O[C@@]3(C(=O)N(Cc4ccc(N(C=O)c5ccccc5)cc4)c4ccccc43)[C@@H]2C)cc1 | -0.0179 | -0.214 | 0.479 | -1.07 (inactive) | -0.697 | -1.09 | -0.969 | -0.251 | -0.36 | 0.213 |
| COc1cc2c(cc1OC)CN(C(=O)[C@H]1[C@@H]3C(=O)O[C@@H](c4ccccc4)[C@@H](c4ccccc4)N3[C@@H](c3ccc(O)cc3)[C@]13C(=O)Nc1ccc(C#CCCO)cc13)CC2 | 0.957 | 0.0325 | 0.481 | 0.0673 (inactive) | 0.398 | 0.0837 | -0.0179 | 0.249 | -0.0546 | 0.224 |
| O=C1[C@@]23C=C(Br)[C@H](C[C@@H]2CCOC3)[C@@]12CO2 | 0.204 | -0.327 | -0.478 | 0.149 (inactive) | 0.254 | 0.329 | 0.442 | 0.473 | 0.485 | 0.684 |
| C=C(/C(=C/C[C@H](OC(C)=O)c1ccc(CO)o1)c1cc(C(=O)OC)ccc1OC)C(C)C | -0.415 | -0.0153 | -0.0899 | -0.0448 (inactive) | 0.505 | -0.196 | -0.455 | 0.397 | 0.0625 | 0.463 |
| C=CCNC(=O)[C@@H]1[C@H]2C(=O)O[C@H](c3ccccc3)[C@H](c3ccccc3)N2[C@H](c2ccccc2OCCO)[C@@]12C(=O)N(C(=O)OCCOC)c1ccccc12 | 1.54 | -0.0073 | -0.0387 | -0.108 (inactive) | 1.27 | 1.33 | 0.828 | 1.44 | 0.825 | 0.843 |
| CC1(C)C2C=C(C(O)C3C=CC4C(=O)NC(=O)C4N3Nc3ccc(Cl)cc3Cl)C[C@@H]1C2 (stereo not given in full) | 0.213 | 1.05 | 1.16 | 2.5 (inactive) | 0.808 | 0.0644 | 0.27 | 0.745 | -0.214 | 1.08 |
| COC(=O)[C@H](Cc1ccccc1)N[C@@H](/C=C/C1CC1)[C@H](O)Cc1ccccc1 | 1.02 | -0.157 | 0.442 | 0.488 (inactive) | -0.865 | -0.637 | -0.463 | -0.862 | -0.429 | 0.437 |
| COCCOC(=O)N1C(=O)[C@@]2(c3cc(C#CCC(C(=O)OC)C(=O)OC)ccc31)[C@H](c1ccccc1OCCO)N1[C@H](c3ccccc3)[C@H](c3ccccc3)OC(=O)[C@H]1[C@@H]2C(=O)N1CCN(c2ncccn2)CC1 | 0.875 | 0.231 | 0.237 | -0.397 (inactive) | 1.08 | 1.32 | 0.94 | 1.45 | 0.853 | 1.14 |
| [N-]=[N+]=NCc1ccccc1[C@@H]1OC(c2ccc(OCCCO)cc2)=N[C@]1(Cc1ccccc1)C(N)=O | 1.01 | 0.758 | 0.864 | -1.16 (inactive) | 1.42 | 1.3 | -0.592 | 0.881 | -0.117 | 0.857 |
| CCC(CC)C(O)C1C=CC2C(=O)NC(=O)C2N1Nc1ccccn1 (stereo not given) | 0.259 | 0.572 | -0.705 | 1.17 (inactive) | 0.269 | 0.291 | 0.384 | 0.584 | 0.816 | 1.29 |
| CN1C=C(C(=O)OCCS(C)(=O)=O)C(C(=O)OCCS(C)(=O)=O)=CC(c2ccc(CO)cc2)=CC1C1CC1 (stereo not given) | 0.666 | -0.0901 | 0.166 | 0.456 (inactive) | 0.16 | -0.0888 | 0.353 | -0.0857 | 0.0847 | 0.99 |
